# Laboratory results as given in the supplement of paper PMC8728848.
# This excerpt belongs to a sample that is enriched for the strongest signals.
# B1: CC1G-11630 (Coprinopsis cinerea), A8P462 (protein)
# chain: MTTEAKIKLKAVVYWELVFDYDNSSNTGEITQSYTVKISQTSTRSTFASEVSTTTIDTLTKNNQEVDVGASYGAISANVSASWEHSEEVNNMLEKTTQTSTEDTYTVETEETRSYTIGPGGMLSLFQKHFSGPGMHVAFDVFTTDLELAKERTEIDIDVDVEAIRFVREIRVVYTDIMSEAPGDHVREINGKNPDINYGFNGKFVWLVPEQTRKTAQALTNVEFVSQAESDDRYWDLAAGAGGSNRYLIPVYDTNNKDKIYELALWRSDSYITHDKVKAAGWSGTTGDINSGRGGTYLNLVWKTRHAY
# Tests used:
# Assay in all cases: glycan array binding signal (z-score within array); higher = stronger binding
# Conditions in all cases: glycan notation: IUPAC condensed, linker removed
# [1] = target: GalNAc3S(b1-4)GlcNAc
# How it was run: (§1)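 Glycan array data were curated from 3228 arrays in the Consortium for Functional Glycomics database and kept only where the protein sequence was available. Glycan names were converted to IUPAC-condensed notation, and columns mapping to the same glycan were averaged. The binding signal is a within-array Z-score, averaged across arrays of the same protein sequence at different concentrations or buffers and across linkers. Negative Z-scores can be read as non-binding.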
# [2] = target: GalNAc3S(b1-4)[Fuc(a1-3)]GlcNAc
# How it was run: as §1
# [3] = target: GalNAc4S6S(b1-4)GlcNAc
# How it was run: as §1
# [4] = target: GlcNAc(b1-2)Man(a1-3)[GlcNAc(b1-2)Man(a1-6)]Man(b1-4)GlcNAc(b1-4)[Fuc(a1-6)]GlcNAc
# How it was run: as §1
# [5] = target: GlcNAc(b1-2)[GlcNAc(b1-4)]Man(a1-3)[GlcNAc(b1-4)][GlcNAc(b1-2)Man(a1-6)]Man(b1-4)GlcNAc(b1-4)GlcNAc
# How it was run: as §1
# [6] = target: GlcNAc(b1-3)Gal(b1-4)GlcNAc
# How it was run: as §1
# [7] = target: GlcNAc(b1-3)Gal(b1-4)GlcNAc(b1-3)Gal(b1-4)GlcNAc(b1-3)Gal(b1-4)GlcNAc(b1-3)Gal(b1-4)GlcNAc(b1-2)[GlcNAc(b1-3)Gal(b1-4)GlcNAc(b1-3)Gal(b1-4)GlcNAc(b1-3)Gal(b1-4)GlcNAc(b1-3)Gal(b1-4)GlcNAc(b1-6)]Man(a1-6)[GlcNAc(b1-3)Gal(b1-4)GlcNAc(b1-3)Gal(b1-4)GlcNAc(b1-3)Gal(b1-4)GlcNAc(b1-3)Gal(b1-4)GlcNAc(b1-2)Man(a1-3)]Man(b1-4)GlcNAc(b1-4)[Fuc(a1-6)]GlcNAc
# How it was run: as §1
# [8] = target: GlcNAc(b1-4)Gal(b1-4)GlcNAc
# How it was run: as §1
# [9] = target: GlcNAc(b1-6)GalNAc
# How it was run: as §1
# [10] = target: Man(a1-2)Man(a1-3)[Man(a1-6)]Man(a1-6)[Man(a1-2)Man(a1-3)]Man(b1-4)GlcNAc(b1-4)GlcNAc
# How it was run: as §1
# [11] = target: Neu5Ac(a2-3)Gal(b1-3)[Fuc(a1-4)]GlcNAc
# How it was run: as §1
# [12] = target: Neu5Ac(a2-3)Gal(b1-4)[Fuc(a1-3)]GlcNAc
# How it was run: as §1
# [13] = target: Neu5Ac(a2-3)Gal(b1-4)[Fuc(a1-3)]GlcNAc(b1-6)[Neu5Ac(a2-3)Gal(b1-3)]GalNAc
# How it was run: as §1
# [14] = target: Neu5Ac(a2-6)Gal
# How it was run: as §1
# [15] = target: Neu5Ac(a2-6)Gal(b1-4)GlcNAc(b1-2)Man(a1-3)Man(b1-4)GlcNAc(b1-4)GlcNAc
# How it was run: as §1
# [16] = target: Neu5Ac(a2-6)Gal(b1-4)GlcNAc(b1-2)Man(a1-6)[Gal(b1-4)GlcNAc(b1-2)Man(a1-3)]Man(b1-4)GlcNAc(b1-4)GlcNAc
# How it was run: as §1
# [17] = target: Neu5Ac(a2-6)Gal(b1-4)GlcNAc(b1-3)Gal(b1-4)GlcNAc(b1-3)Gal(b1-4)GlcNAc(b1-2)Man(a1-3)[Neu5Ac(a2-6)Gal(b1-4)GlcNAc(b1-3)Gal(b1-4)GlcNAc(b1-3)Gal(b1-4)GlcNAc(b1-2)Man(a1-6)]GalNAc
# How it was run: as §1
# [18] = target: Neu5Ac(a2-6)Gal(b1-4)GlcNAc(b1-3)Gal(b1-4)GlcNAc(b1-6)[Gal(b1-3)]GalNAc
# How it was run: as §1
# [19] = target: Neu5Ac(a2-6)Gal(b1-4)GlcNAc(b1-3)[Neu5Ac(a2-6)Gal(b1-4)GlcNAc(b1-6)]GalNAc
# How it was run: as §1
# [20] = target: Neu5Ac(a2-6)Gal(b1-4)GlcNAc(b1-6)GalNAc
# How it was run: as §1
# [21] = target: Neu5Ac(a2-6)GlcNAc(b1-4)GlcNAc
# How it was run: as §1
# [22] = target: Neu5Ac(a2-8)Neu5Ac(a2-3)[GalNAc(b1-4)]Gal(b1-4)Glc
# How it was run: as §1
# [23] = target: Neu5Ac(a2-8)Neu5Ac(a2-8)Neu5Ac(a2-3)Gal(b1-4)Glc
# How it was run: as §1
# [24] = target: Neu5Ac(a2-8)Neu5Ac(a2-8)Neu5Ac(a2-8)Neu5Ac(a2-3)[GalNAc(b1-4)]Gal(b1-4)Glc
# How it was run: as §1
# [25] = target: Neu5Ac9Ac(a2-3)Gal(b1-3)GlcNAc
# How it was run: as §1
# [26] = target: Neu5Ac9Ac(a2-3)Gal(b1-4)GlcNAc
# How it was run: as §1
binder,measurement,setting,value
B1,glycan array binding signal (z-score),[1],-0.609
same,glycan array binding signal (z-score),[2],0.036
same,glycan array binding signal (z-score),[3],0.25
same,glycan array binding signal (z-score),[4],-0.33
same,glycan array binding signal (z-score),[5],-0.368
same,glycan array binding signal (z-score),[6],-0.538
same,glycan array binding signal (z-score),[7],5.85
same,glycan array binding signal (z-score),[8],-0.152
same,glycan array binding signal (z-score),[9],-0.182
same,glycan array binding signal (z-score),[10],-0.164
same,glycan array binding signal (z-score),[11],-0.138
same,glycan array binding signal (z-score),[12],-0.567
same,glycan array binding signal (z-score),[13],0.186
same,glycan array binding signal (z-score),[14],-0.074
same,glycan array binding signal (z-score),[15],-0.49
same,glycan array binding signal (z-score),[16],15.9
same,glycan array binding signal (z-score),[17],2.1
same,glycan array binding signal (z-score),[18],0.078
same,glycan array binding signal (z-score),[19],0.001
same,glycan array binding signal (z-score),[20],2.18
same,glycan array binding signal (z-score),[21],-0.717
same,glycan array binding signal (z-score),[22],0.069
same,glycan array binding signal (z-score),[23],-0.108
same,glycan array binding signal (z-score),[24],-0.33
same,glycan array binding signal (z-score),[25],0.279
same,glycan array binding signal (z-score),[26],-0.202
